Screens: PubChem, National Center for Advancing Translational Sciences (NCATS)
Most compounds without a hit are left out; they make up all but 19% or so of the library.
DT40 TDP1 no CPT: qHTS for Inhibitors of human tyrosyl-DNA phosphodiesterase 1 (TDP1): qHTS in cells in absence of CPT; Potency, µM (series often up to 46.2 µM), usual class: inhibitors; DT40 Tdp1-/- hTDP1 cells, no CPT, ATP luminescence, 48 h; 15% of 420,000 active; also: nearly all actives have a fitted effect of over 55% in size
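Chicken DT40 Tdp1-/- cells complemented with human TDP1, screened without camptothecin (DMSO vehicle only), 400 cells/well. Compounds pin-transferred, cells incubated at 37 °C for at least 48 hr. Growth read as ATP-dependent luminescence (CellTiter-Glo, 30 min at RT).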
TDP1 inh: qHTS Assay for Inhibitors of Tyrosyl-DNA Phosphodiesterase (TDP1) | Potency, µM (titrated, usually from 130 µM), hits mostly inhibitors | recombinant TDP1, AlphaScreen DNA substrate cleavage | AID 485290, 2010 | Tyrosyl-DNA phosphodiesterase 1 (Homo sapiens), Q9NUW8 | 0.28% of 350,000 active; also: nearly all actives have a fitted effect of over 40% in size
Target sequence (Q9NUW8 whole entry, looked up): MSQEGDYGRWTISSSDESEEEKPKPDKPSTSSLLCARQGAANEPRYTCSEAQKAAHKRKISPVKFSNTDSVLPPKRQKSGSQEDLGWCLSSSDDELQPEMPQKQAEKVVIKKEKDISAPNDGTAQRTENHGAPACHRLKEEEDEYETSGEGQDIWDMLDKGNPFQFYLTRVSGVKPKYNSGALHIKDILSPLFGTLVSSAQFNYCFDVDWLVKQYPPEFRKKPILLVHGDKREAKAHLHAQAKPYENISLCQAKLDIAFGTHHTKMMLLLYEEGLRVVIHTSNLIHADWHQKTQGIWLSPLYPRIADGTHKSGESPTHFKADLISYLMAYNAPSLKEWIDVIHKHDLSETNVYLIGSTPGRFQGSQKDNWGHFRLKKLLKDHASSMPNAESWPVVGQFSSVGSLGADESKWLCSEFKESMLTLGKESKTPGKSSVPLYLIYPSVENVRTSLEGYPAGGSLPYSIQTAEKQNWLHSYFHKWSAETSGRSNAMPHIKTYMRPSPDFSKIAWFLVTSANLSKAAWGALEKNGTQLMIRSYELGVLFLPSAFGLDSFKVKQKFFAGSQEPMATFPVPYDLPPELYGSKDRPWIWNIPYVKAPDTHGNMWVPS
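Recombinant human Tdp1 (E. coli-expressed, 1 nM final) preincubated with compounds 15 min at room temperature, then 5'-biotin/3'-phosphotyrosine-FITC DNA substrate (15 nM final) added for 5 min. AlphaScreen beads (10 ug/ml final) added 10 min; cleavage lowers signal.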
HepG2 viability: qHTS for Inhibitors of TGF-b: Cytotox Counterscreen. Potency, µM (top dose mostly 46.1 µM), hits mostly cytotoxic. HepG2 CAGA-GFP viability, ATP luminescence, 18 h. AID 588856, 2011. 0.76% of 410,000 active
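HepG2 CAGA-GFP cells (1000/well, DMEM with 1% FBS) received compound, then TGF-beta at 500 pg/mL final, and were incubated 18 hours at 37 degrees C. Viability was read by CellTiter-Glo luminescence. Media-only wells were set as complete cell-killing and DMSO as no toxicity.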
IL1B secr inh: qHTS for Inhibitors of Inflammasome Signaling: IL-1-beta AlphaLISA Primary Screen; THP-1 LPS/ATP IL-1B secretion, AlphaLISA, 16 h; active compounds read low; activity change, % at 57.5 µM; 4.7% of 360,000 active; AID 743279, 2014; in the data active = activity change below about -50%; inconclusive = mostly about -30% to -49%
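THP-1 cells pretreated 1 hr with compounds (up to 57.5 uM final), then stimulated with LPS (250 ng/mL final) plus ATP (1.25 mM final); secreted IL-1B measured by AlphaLISA after 16 hr, decreased signal indicating inhibition.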
TDP1 cell CPT: qHTS for Inhibitors of human tyrosyl-DNA phosphodiesterase 1 (TDP1): qHTS in cells in presence of CPT. AID 686979, 2013. Potency, µM (doses to about 46.2 µM), actives largely listed as inhibitors. 12% of 420,000 active. chicken DT40 Tdp1-/-;hTDP1 cells + 20 nM CPT, ATP luminescence, 48 h; also: nearly all actives have a fitted effect of over 55% in size
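Chicken DT40 Tdp1-/- cells complemented with human TDP1, 400 cells/well, exposed to compounds plus 20 nM camptothecin for at least 48 h at 37 C; viability read as ATP content by CellTiter-Glo luminescence.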
TGFb inhibitor: qHTS for Inhibitors of TGF-b. 1.2% of 410,000 active. HepG2 CAGA-GFP TGF-b/SMAD3 reporter, GFP fluorescence, 18 h; TGF-beta stimulated, 500 pg/mL final. Potency, µM (top dose mostly 46.1 µM), hits mostly inhibitors; also: nearly all actives have a fitted effect of over 65% in size
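Cell-based qHTS in HEPG2 carrying a CAGA-GFP Smad reporter; compounds added before 500 pg/mL final TGF-beta, 18 h incubation at 37 degrees C, GFP fluorescence quantified per cell by imaging cytometry.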
Of the large screens only hits and unclear results are named; the others gave an inactive call. Unless noted, calls follow the shape of the dose curve; as a rule, active = well fitted curve in the direction sought with a large enough effect; inconclusive = small, poorly fitted or top-dose-only effect, or another doubt; inactive = no such curve, though single readings can be large; an effect the other way counts as inactive or inconclusive.

COc1ccc(CNC(=O)COC(=O)c2ccc(F)c(S(=O)(=O)N3CCCCC3)c2)cc1OC	none
CCc1ccccc1Nc1nn2c(=O)c3ccc(C(=O)NCCCOC(C)C)cc3nc2s1	DT40 TDP1 no CPT inconclusive, TDP1 cell CPT inconclusive (no result: TDP1 inh, IL1B secr inh)
CC(=O)c1ccc2c(c1)CC1(C2)Cc2cc3c(cc2C1)C(=O)CC3 (stereo not drawn)	DT40 TDP1 no CPT 3.3µM, TDP1 cell CPT 5.2µM, TGFb inhibitor inconclusive (no result: TDP1 inh)
O=C1NC[C@H](Cc2ccccc2)N(CC2CCN(CCc3ccc(-c4ccccc4)cc3)CC2)C1=O	DT40 TDP1 no CPT 16µM, IL1B secr inh -59, TDP1 cell CPT 21µM (no result: TDP1 inh)
COc1cc2c(cc1OC)C(COc1ccc(F)cc1)N(C(=O)c1ccc(S(=O)(=O)N3CCCC3)cc1)CC2 (stereo not drawn)	DT40 TDP1 no CPT inconclusive, TDP1 cell CPT inconclusive (no result: IL1B secr inh)
CCCCc1cc2c(cn1)=C(OC(=O)CCC(=O)OC)C(C)(OC(=O)CC)C(=O)C=2 (stereo not drawn)	none (no result: DT40 TDP1 no CPT, HepG2 viability, IL1B secr inh, TDP1 cell CPT, TGFb inhibitor)
Cc1ccc(C(=O)Nc2cccc(-c3cn4ccccc4n3)c2)cc1	DT40 TDP1 no CPT inconclusive, IL1B secr inh -52, TDP1 cell CPT inconclusive
CCN(Cc1ccccc1)C(=O)COc1cc(=O)n(CC)c2ccccc12	DT40 TDP1 no CPT 20.6µM, TDP1 cell CPT inconclusive
CC12CCC(=O)N1C(C(=O)N1CCN(c3ccccc3)CC1)CS2 (stereo not drawn)	none
CC(C)(C)C(=O)NC(c1ccc(Cl)cc1)[C@]1(C)C[C@H]1C1CCCCC1 (stereo partly drawn)	none (no result: DT40 TDP1 no CPT, HepG2 viability, IL1B secr inh, TDP1 cell CPT, TGFb inhibitor)
Fc1c(F)c(F)c(N/N=C/c2c[nH]c3ccccc23)c(F)c1F	DT40 TDP1 no CPT inconclusive, IL1B secr inh -87.2, TDP1 cell CPT inconclusive, TGFb inhibitor inconclusive
COc1cccc([C@@H]2Oc3ccc(OC)cc3C[C@H]2OC(=O)NS(=O)(=O)c2ccc(C)cc2)c1	none (no result: DT40 TDP1 no CPT, HepG2 viability, IL1B secr inh, TDP1 cell CPT, TGFb inhibitor)
CCCS(=O)(=O)Nc1cccc(-c2cn3ccc(C)cc3n2)c1	DT40 TDP1 no CPT 16µM, TDP1 cell CPT 23µM, TGFb inhibitor inconclusive (no result: IL1B secr inh)
COc1ccccc1N1CCN(C(=O)c2cc3c(s2)CCC3)CC1	DT40 TDP1 no CPT 29.1µM, TDP1 cell CPT inconclusive
CC(=O)c1ccc(N2CCN(C(=O)c3nn(C)c4c3CS(=O)(=O)c3ccccc3-4)CC2)cc1	DT40 TDP1 no CPT inconclusive, TDP1 cell CPT inconclusive
O=C(Nc1cccc(N2CCC(NCc3cnn(-c4ccccc4)n3)CC2)c1)c1cccnc1	DT40 TDP1 no CPT inconclusive (no result: TDP1 inh, HepG2 viability, IL1B secr inh, TGFb inhibitor)
COc1ccc2oc(C(=O)CCC(=O)O)c(N)c2c1	none
COc1cc2cc(C(c3nnnn3C(C)(C)C)N3CCc4ccccc4C3)c(=O)[nH]c2cc1OC (stereo not drawn)	DT40 TDP1 no CPT inconclusive, TDP1 cell CPT 18.4µM
COc1ccc(Cc2noc(CN3CCCN(Cc4ccc(F)cc4)CC3)n2)cc1OC	DT40 TDP1 no CPT inconclusive
COc1cc2c(cc1OC)C(c1cccs1)N(C(=O)c1cccnc1)CC2 (stereo not drawn)	DT40 TDP1 no CPT 2.9µM, TDP1 cell CPT 4.6µM
CCN(CC)S(=O)(=O)c1ccc(Oc2ccccc2OC)cc1	DT40 TDP1 no CPT inconclusive, TDP1 cell CPT 18.4µM
O=C(c1cc(C(=O)NCCc2ccccc2)c(=O)n(CCc2ccccc2)c1)c1cc(Cl)ccc1O	DT40 TDP1 no CPT 15µM, TDP1 cell CPT inconclusive, TGFb inhibitor inconclusive
O=C(CCCN1C(=O)/C(=C\c2cccs2)SC1=S)Nc1ccc(C(=O)O)cc1	none
CO[C@H]1[C@H](NC(=O)c2ccsc2)c2ccccc2C12CCN(Cc1cccc3ncccc13)CC2	DT40 TDP1 no CPT inconclusive (no result: TDP1 inh, HepG2 viability, IL1B secr inh, TGFb inhibitor)
C=CCC(CC=C)(CNC(=O)C(=O)Nc1cc(C)ccc1OC)c1ccc(OC)c(OC)c1	DT40 TDP1 no CPT 16µM, TDP1 cell CPT 8.2µM (no result: IL1B secr inh)
Cn1c(N2CCCC2)nc2c1c(=O)[nH]c(=O)n2C	none
O=C(OCC(O)CN1CCCCC1)C12CC3CC(CC(C3)C1)C2 (stereo not drawn)	none
